Reference: PubChem BioAssay (EPA / NIEHS)
The source made the active and inactive calls. Rule for the calls: active = hit-call score of the fitted dose curve at least 0.9, where 1 is the maximum; inactive = score below 0.9.

read-out: Monocyte Chemoattractant Protein-1 (MCP1), CCL2 (gene 6347); experiment: BSK_CASM3C_MCP1: BioMAP Diversity Plus: CASM3C Assay for Monocyte Chemoattractant Protein-1 (MCP1) Biomarker Activity (AID 2283046); conditions: primary human coronary artery smooth muscle cells; actives raise or lower the signal;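 note: MCP-1 level quantified by ELISA 24 h after dosing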

SMILES | outcome | AC50
Cc1c(COC(=O)[C@@H]2[C@H](/C=C(\Cl)C(F)(F)F)C2(C)C)cccc1-c1ccccc1 | inactive | –
O=c1n(Cl)c(=O)n(Cl)c(=O)n1Cl | inactive | –
CC1(C)CCC(=Cc2ccc(Cl)cc2)C1(O)Cn1cncn1 (stereo unspecified) | inactive | –
COC(=O)N(C(=O)N1CO[C@@]2(C(=O)OC)Cc3cc(Cl)ccc3C2=N1)c1ccc(OC(F)(F)F)cc1 | inactive | –
CC1(C)CON(Cc2ccccc2Cl)C1=O | inactive | –
Cn1c(-c2ccccc2)cc(-c2ccccc2)[n+]1C | inactive | –
COC(=O)NC(=S)Nc1ccccc1NC(=S)NC(=O)OC | inactive | –
N#CN=C1SCCN1Cc1ccc(Cl)nc1 | inactive | –
CS(=O)(=O)c1cc(C(F)(F)F)ccc1C(=O)c1cnoc1C1CC1 | inactive | –
COP(=S)(OC)SCn1nnc2ccccc2c1=O | inactive | –
CCSC(=O)N1CCCCCC1 | inactive | –
O=C(O)c1c(Cl)ccc2cc(Cl)cnc12 | inactive | –
CCCCOCN(C(=O)CCl)c1c(CC)cccc1CC | – | 33.2 µM (active)
CCCCC(O)(Cn1cncn1)c1ccc(Cl)cc1Cl (stereo unspecified) | inactive | –
COCC(C)N(C(=O)CCl)c1c(C)csc1C (stereo unspecified) | inactive | –
CC1(C)C(C=C(Cl)Cl)C1C(=O)OC(C#N)c1cccc(Oc2ccccc2)c1 (stereo unspecified) | inactive | –
CCOP(=S)(OCC)Oc1nc(Cl)n(C(C)C)n1 | inactive | –
COP(=O)(OC)O/C(C)=C/C(=O)N(C)C | inactive | –

SMILES | outcome | AC50
CCN(CC)c1nc(C)cc(OP(=S)(OC)OC)n1 | inactive | –
Cc1cc(C)nc(Nc2ccccc2)n1 | inactive | –
O=P(O)(O)CCCl | inactive | –
CC(C)(C)C(=O)C(Oc1ccc(Cl)cc1)n1cncn1 (stereo unspecified) | inactive | –
C=C(C)CN(CC)c1c([N+](=O)[O-])cc(C(F)(F)F)cc1[N+](=O)[O-] | inactive | –
C=CCOC(=O)C(C)(C)OC(=O)c1cc(-n2c(=O)cc(C(F)(F)F)n(C)c2=O)ccc1Cl | – | 12.9 µM (active)
CCN(CC)C(=O)C(C)Oc1cccc2ccccc12 (stereo unspecified) | inactive | –
COCc1cnc(C2=NC(C)(C(C)C)C(=O)N2)c(C(=O)O)c1 (stereo unspecified) | inactive | –
O=C1C2CC=CCC2C(=O)N1SC(Cl)(Cl)Cl (stereo unspecified) | – | 31.7 µM (active)
CCCC(=NOCC)C1=C(O)CC(CC(C)SCC)CC1=O (stereo unspecified) | inactive | –
CO/N=C(/C1=NOCCO1)c1ccccc1Oc1ncnc(Oc2ccccc2Cl)c1F | inactive | –
CC(C)Oc1cccc(NC(=O)c2ccccc2C(F)(F)F)c1 | inactive | –
CC(C)C1(C)N=C(c2ncccc2C(=O)O)NC1=O (stereo unspecified) | inactive | –
COCC(=O)N(c1c(C)cccc1C)C(C)C(=O)OC (stereo unspecified) | inactive | –
CC(C)N1C(=O)N(c2ccccc2)CSC1=NC(C)(C)C | inactive | –
CCNP(=S)(OC)O/C(C)=C/C(=O)OC(C)C (stereo unspecified) | inactive | –
CNC(=O)Oc1cccc2ccccc12 | inactive | –

read-out: not listed separately; experiment: BSK_CASM3C_Proliferation: Cell Proliferation Assessment in the BioMAP Diversity Plus: CASM3C Assay (AID 2283047); conditions: primary human coronary artery smooth muscle cells;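 note: sulforhodamine B total protein stain as relative cell number at 560 nm; sub-confluent cells exposed 48 h before staining; fitted both ways against DMSO so gain or loss of cell number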

SMILES | outcome | AC50
Cc1c(COC(=O)[C@@H]2[C@H](/C=C(\Cl)C(F)(F)F)C2(C)C)cccc1-c1ccccc1 | inactive | –
O=c1n(Cl)c(=O)n(Cl)c(=O)n1Cl | inactive | –
CC1(C)CCC(=Cc2ccc(Cl)cc2)C1(O)Cn1cncn1 (stereo unspecified) | inactive | –
COC(=O)N(C(=O)N1CO[C@@]2(C(=O)OC)Cc3cc(Cl)ccc3C2=N1)c1ccc(OC(F)(F)F)cc1 | – | 12.4 µM (active)
CC1(C)CON(Cc2ccccc2Cl)C1=O | inactive | –
Cn1c(-c2ccccc2)cc(-c2ccccc2)[n+]1C | inactive | –
COC(=O)NC(=S)Nc1ccccc1NC(=S)NC(=O)OC | inactive | –
N#CN=C1SCCN1Cc1ccc(Cl)nc1 | inactive | –
CS(=O)(=O)c1cc(C(F)(F)F)ccc1C(=O)c1cnoc1C1CC1 | inactive | –
COP(=S)(OC)SCn1nnc2ccccc2c1=O | inactive | –
CCSC(=O)N1CCCCCC1 | inactive | –
O=C(O)c1c(Cl)ccc2cc(Cl)cnc12 | inactive | –
CCCCOCN(C(=O)CCl)c1c(CC)cccc1CC | – | 27.4 µM (active)
CC(C)N1C(=O)c2ccccc2NS1(=O)=O | inactive | –
CCCCC(O)(Cn1cncn1)c1ccc(Cl)cc1Cl (stereo unspecified) | inactive | –
COCC(C)N(C(=O)CCl)c1c(C)csc1C (stereo unspecified) | inactive | –
CC1(C)C(C=C(Cl)Cl)C1C(=O)OC(C#N)c1cccc(Oc2ccccc2)c1 (stereo unspecified) | inactive | –
CCOP(=S)(OCC)Oc1nc(Cl)n(C(C)C)n1 | inactive | –

SMILES | outcome | AC50
COP(=O)(OC)O/C(C)=C/C(=O)N(C)C | inactive | –
CCN(CC)c1nc(C)cc(OP(=S)(OC)OC)n1 | inactive | –
Cc1cc(C)nc(Nc2ccccc2)n1 | inactive | –
O=P(O)(O)CCCl | inactive | –
CC(C)(C)C(=O)C(Oc1ccc(Cl)cc1)n1cncn1 (stereo unspecified) | inactive | –
C=C(C)CN(CC)c1c([N+](=O)[O-])cc(C(F)(F)F)cc1[N+](=O)[O-] | inactive | –
C=CCOC(=O)C(C)(C)OC(=O)c1cc(-n2c(=O)cc(C(F)(F)F)n(C)c2=O)ccc1Cl | inactive | –
CCN(CC)C(=O)C(C)Oc1cccc2ccccc12 (stereo unspecified) | – | 0.531 µM (active)
COCc1cnc(C2=NC(C)(C(C)C)C(=O)N2)c(C(=O)O)c1 (stereo unspecified) | inactive | –
O=C1C2CC=CCC2C(=O)N1SC(Cl)(Cl)Cl (stereo unspecified) | – | 7.03 µM (active)
CCCC(=NOCC)C1=C(O)CC(CC(C)SCC)CC1=O (stereo unspecified) | inactive | –
CO/N=C(/C1=NOCCO1)c1ccccc1Oc1ncnc(Oc2ccccc2Cl)c1F | – | 12.9 µM (active)
CC(C)Oc1cccc(NC(=O)c2ccccc2C(F)(F)F)c1 | inactive | –
CC(C)C1(C)N=C(c2ncccc2C(=O)O)NC1=O (stereo unspecified) | inactive | –
COCC(=O)N(c1c(C)cccc1C)C(C)C(=O)OC (stereo unspecified) | inactive | –
CC(C)N1C(=O)N(c2ccccc2)CSC1=NC(C)(C)C | – | 30 µM (active)
CCNP(=S)(OC)O/C(C)=C/C(=O)OC(C)C (stereo unspecified) | inactive | –
CNC(=O)Oc1cccc2ccccc12 | – | 26.2 µM (active)
